# From article PMC5540273 (PLoS ONE, 2017)
# How the values were obtained:
# Details in all cases: concentration: 1 μM, replicates: in singlicate; n = 1
# CDK4-cyclinD1 = system: CDK4-cyclinD1
# CDK4-cyclinD3 = system: CDK4-cyclinD3
# CDK4 = system: CDK4
# CDK5 = system: CDK5
# CDK7 = system: CDK7
# CDK8 = system: CDK8
# CDK9 = system: CDK9
# CDKL1 = system: CDKL1
# CDKL2 = system: CDKL2
# CDKL3 = system: CDKL3
# CDKL5 = system: CDKL5
# CHEK1 = system: CHEK1
# CHEK2 = system: CHEK2
# CIT = system: CIT
# CLK1 = system: CLK1
# CLK2 = system: CLK2
# CLK3 = system: CLK3
# CLK4 = system: CLK4
# CSF1R-autoinhibited = system: CSF1R-autoinhibited
# CSF1R = system: CSF1R
# 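Also: KINOMEscan kinase panel screen.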
SMILES,%Inh (CDK4-cyclinD1) [%],%Inh (CDK4-cyclinD3) [%],%Inh (CDK4) [%],%Inh (CDK5) [%],%Inh (CDK7) [%],%Inh (CDK8) [%],%Inh (CDK9) [%],%Inh (CDKL1) [%],%Inh (CDKL2) [%],%Inh (CDKL3) [%],%Inh (CDKL5) [%],%Inh (CHEK1) [%],%Inh (CHEK2) [%],%Inh (CIT) [%],%Inh (CLK1) [%],%Inh (CLK2) [%],%Inh (CLK3) [%],%Inh (CLK4) [%],%Inh (CSF1R-autoinhibited) [%],%Inh (CSF1R) [%]
Cc1cccc2c(-c3ccncn3)c(-c3ccc(F)cc3)nn12 [GW515532],0,0,0,0,0,10,0,0,13,0,0,5,0,82,99.9,0,100,22,0,0
Nc1nccc(-c2c(-c3ccc(F)cc3)ncn2C2CCN(Cc3ccccc3)CC2)n1 [SB-219980],0,0,5,16,13,0,0,0,0,9,2,0,8,97.6,0,6,0,0,15,0
CS(=O)(=O)CCNCc1nc(-c2ccc3ncnc(Nc4ccc(OCc5ccccc5)c(Cl)c4)c3c2)cs1.Cl [GW582764],45,0,38,0,0,47,0,9,18,0,0,100,30,38,22,0,0,6,48,3
Cc1nccc(-c2c(-c3ccc(F)cc3)ncn2CCCN2CCOCC2)n1.Cl [SB-282975],14,33,18,3,27,39,100,34,20,12,0,7,14,21,21,5,18,0,0,0
Cc1ccccc1Cn1ccn2c(=O)cc(N3CCOCC3)nc12 [GSK2269905],0,0,0,0,0,0,0,12,15,0,3,0,0,3,48,0,28,30,0,26
O=C(Nc1n[nH]c2nc(-c3ccco3)c(Br)cc12)C1CCN(Cc2ccccc2)C1.O=C(O)[C@H](O)[C@@H](O)C(=O)O (stereo not drawn) [SB-742034],0,0,14,8,81,0,0,51,69,0,85,16,0,0,0,0,0,7,0,10
Fc1ccc(-c2nc3n(c2-c2ccncc2)CCS3)cc1 [GI98581],0,0,31,6,0,19,0,2,4,0,0,0,0,92.9,28,0,0,9,0,0
CNc1nc(-c2ccc3c(N)n[nH]c3c2)cc(N2C[C@@H](C(=O)NC3CCCCC3)OC[C@H]2C)n1 [GSK2375584],3,7,100,0,3,45,0,13,0,0,1,7,27,0,21,0,0,20,37,2
Cc1cnc(N)c(/C=C/c2cncc(C(=O)NCCc3ccc(Cl)cc3Cl)c2)c1.Cl [GSK190937],0,0,16,0,0,88,0,0,15,0,9,0,26,31,38,48,0,57,6,25
